For 23 molecules, AC50 and outcome results are on record in PubChem BioAssay (EPA / NIEHS).

Where “and” joins values, the source holds several entries; their conditions need not be identical. Equal entries are not always repeated. Inconclusive results are not listed. A structure can be active in one record and inactive in another. Calls of active or inactive are those of the source. Rule for the calls: active = hit-call score of the fitted dose curve at least 0.9, where 1 is the maximum; inconclusive = response in the unintended direction; inactive = score below 0.9.

The target in this test is bovine Estrogen Receptor (ER), ESR1 (gene 407238) (UniProt P49884). The experiment in a line: NVS_NR_bER: NovaScreen (NVS) Nuclear Receptor Binding Assay for bovine Estrogen Receptor (ER) (AID 2283345).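 Note: actives lower the bound radioligand count which means they displace the ER ligand.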 On the procedure: NVS_NR_bER is a biochemical, single-readout assay that uses extracted gene-proteins from Bovine uterine membranes in a tissue-based cell-free assay. Measurements were taken 18 hours after chemical dosing in a 96-well plate.NVS_NR_bER is one of one assay component(s) measured or calculated from the NVS_NR_bER assay. It is designed to make measurements of radioligand binding, a form of binding reporter, as detected with scintillation counting signals by Lysate-based radiodetection technology.Data from the assay component NVS_NR_bER was analyzed into 1 assay endpoint. This assay endpoint, NVS_NR_bER, was analyzed in the positive analysis fitting direction relative to DMSO as the negative control and baseline of activity. Using a type of binding reporter, loss-of-signal activity can be used to understand changes in the binding as they relate to the gene ESR1. Furthermore, this assay endpoint can be referred to as a primary readout, because the performed assay has only produced 1 assay endpoint. To generalize the intended target to other relatable targets, this assay endpoint is annotated to the nuclear receptor intended target family, where the subfamily is steroidal.
Sequence of bovine Estrogen Receptor (ER), ESR1 (gene 407238) (P49884 whole entry, looked up): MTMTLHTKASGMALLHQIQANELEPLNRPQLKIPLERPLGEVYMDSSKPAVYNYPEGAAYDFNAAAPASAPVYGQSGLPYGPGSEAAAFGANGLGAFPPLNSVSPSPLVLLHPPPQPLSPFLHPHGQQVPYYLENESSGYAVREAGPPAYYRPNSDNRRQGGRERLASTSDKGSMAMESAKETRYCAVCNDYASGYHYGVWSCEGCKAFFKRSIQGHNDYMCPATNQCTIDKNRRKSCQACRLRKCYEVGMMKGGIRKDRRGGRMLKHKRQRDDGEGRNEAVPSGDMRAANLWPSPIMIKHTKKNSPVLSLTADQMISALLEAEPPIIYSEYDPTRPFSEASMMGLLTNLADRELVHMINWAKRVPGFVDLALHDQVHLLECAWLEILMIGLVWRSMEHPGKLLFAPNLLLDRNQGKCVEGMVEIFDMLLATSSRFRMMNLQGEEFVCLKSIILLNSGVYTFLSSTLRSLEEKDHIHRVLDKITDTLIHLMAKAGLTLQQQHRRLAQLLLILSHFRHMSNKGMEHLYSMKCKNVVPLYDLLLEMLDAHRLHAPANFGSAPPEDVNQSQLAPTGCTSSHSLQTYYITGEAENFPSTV
Binding assays used specific radioligands (tritiated, iodinated) with non-radioactive competitive displacement ligands in agonist or antagonist protocols (as indicated) and various reference compounds and inhibitors to titrate specific binding to receptors and transporters. Most enzyme assays (CYPs, kinases, phosphatases, proteases, HDACs) used recombinant protein and specific substrates (fluorescence mostly, some colorimetric and radioactive) and inhibitors, followed by a biochemical separation of substrate and product. All assays for the biochemical HTS were initially run in duplicate at a single concentration (10 uM for CYP450 assays and 25 uM for all others). […] Each assay was run with positive and negative controls, and concurrent controls on every plate. The follow-up (secondary) screen tested active chemical-pairs in concentration series, as well as a few additional assays not tested in the primary screen, some selected negative inactives, and several cases re-run in the concentration series for confirmatory purposes.
As for `CC#C[C@]1(O)CC[C@H]2[C@@H]3CCC4=CC(=O)CCC4=C3[C@@H](c3ccc(N(C)C)cc3)C[C@@]21C`, the AC50 (usually the concentration giving half of the maximal activity seen) was 10 µM (active) and 16.2 µM (active) and 8.77 µM (active); the result was inactive.

As to `CCC(C)(C)C1CCC(O)CC1` (centres undefined), the AC50 was 16.4 µM (active) and 12.9 µM (active).

For the molecule `O=C(O)Cc1cc(I)c(Oc2cc(I)c(O)c(I)c2)c(I)c1`, the outcome was inactive. For the molecule `Oc1cc2ccccc2c2ccccc12`, the molecule was classed as inactive. Consider `COCC(C)O` (centres undefined), for which the half-maximal activity concentration (AC50) is 3.69 µM (active).

`Cc1cc(CCN2CCN(c3nsc4ccccc34)CC2)cc2c1NC(=O)CC2(C)C`: the molecule was called inactive.

Consider `CC1=C(/C=C/C(C)=C/C=C/C(C)=C/C(=O)O)C(C)(C)CCC1`, for which the outcome was inactive. Regarding `C[C@@H]1C[C@H]2[C@@H]3CCC4=CC(=O)C=C[C@]4(C)[C@@]3(F)[C@@H](O)C[C@]2(C)[C@@]1(O)C(=O)COP(=O)(O)O`, the call was inactive. As to `O=C1OC2(c3ccccc31)c1cc(Br)c(O)c(Br)c1Oc1c2cc(Br)c(O)c1Br`, the call was inactive. The same measure, in the same setting: to `CN1CCN(c2ccccc2/C=C2\SCCN(c3ccc(Cl)c(Cl)c3)C2=O)CC1` belongs “inactive”; to `OCCC(F)(F)C(F)(F)C(F)(F)C(F)(F)C(F)(F)C(F)(F)C(F)(F)C(F)(F)F`, “inactive”.

Regarding `Cc1oc(-c2ccccc2)nc1CCOc1ccc(C[C@H](Nc2ccccc2C(=O)c2ccccc2)C(=O)O)cc1`, the call was inactive. Consider `NC(=O)N1C(=O)C(C(=O)c2cc(Cl)cs2)c2cc(F)c(Cl)cc21` (centres undefined), for which the concentration at half-maximal activity (AC50) was 25 µM (active). For the molecule `ClC1=C(Cl)C(Cl)(Cl)C(Cl)=C1Cl`, the outcome was inactive. Regarding `OC1CCC(C2CCCCC2)CC1` (centres undefined), the molecule was called inactive. Consider `C=C(C)C(=O)OCCC(F)(F)C(F)(F)C(F)(F)C(F)(F)C(F)(F)C(F)(F)F`, for which the molecule was classed as inactive.

Turning to `CN1CCC[C@H]1c1cccnc1`, the molecule was classed as inactive. In the case of `c1ccc2cc3c(ccc4ccccc43)cc2c1`, the result was inactive. Consider `C#C[C@]1(O)CC[C@H]2[C@@H]3CCC4=CC(=O)CC[C@@H]4[C@H]3CC[C@@]21C`, for which the call was inactive. Regarding `O=[N+]([O-])c1ccc(O)cc1`, the molecule was called inactive.

For the molecule `CCCOC(=O)c1ccc(O)cc1`, the molecule was classed as inactive. On the same count and under the same terms, to `CCN(CC)CCNc1ccc(CNC=O)c2sc3ccc(OC)cc3c(=O)c12` belongs “inactive”. `CCCCCCCCCCCCc1ccccc1S(=O)(=O)O`: the AC50 is 39.1 µM (active).
